Experimental data from PubChem BioAssay (Tox21).
Records with an inconclusive call do not appear. Unmarked numbers belong to inactive results. Calls follow the shape of the dose curve; as a rule, active = well fitted activation curve with a large enough effect in the repeat runs; inconclusive = weak or mixed curves; inactive = flat fitted curve, though single readings scatter.

test: A CellTox Green Cytotoxicity Assay to monitor cytotoxicity in HEK293 cells - 40 hour (AID 1224871); conditions: CellTox Green fluorescence; series mostly up to 76.8 µM; cytotoxicity increase: at the top concentration; also: nearly all actives have a fitted effect of over 45% in size
Outline: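 Real-time, in one plate: 600 HEK293 cells/well with dead-cell DNA dye, pinned compound after 5 h, 37 C incubation over 40 h; viable cells give no appreciable fluorescence.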
% is scaled to controls: 0 for no effect and ±100 for the full control effect.

First: Cc1cc(OI)c(C(C)C)cc1-c1cc(C(C)C)c(OI)cc1C
Second: Brc1cc(-c2ccc(Br)c(Br)c2Br)cc(Br)c1Br
The “cytotoxicity increase” value of the first is lower: -0.412% [at 35.3 µM] for the first, 2.58% [at 35.3 µM] for the second.

Going from `C[N+](C)(C)CCOC(N)=O` to `CCN(CC)CCNC(=O)c1ccc(NC(C)=O)cc1`, the “cytotoxicity increase” value rises from -16.3% [at 35.3 µM] to -0.148% [at 35.3 µM].

First: CC(C)(O)c1ccccc1CC[C@@H](SCC1(CC(=O)O)CC1)c1cccc(/C=C/c2ccc3ccc(Cl)cc3n2)c1
Second: O=C(O)Cc1ccc(-c2ccccc2)cc1
The “cytotoxicity increase” value of the first is higher: 11.9% [at 35.3 µM] for the first, -23.4% [at 35.3 µM] for the second.

First: CCn1cc(C(=O)O)c(=O)c2cc(F)c(N3CCNCC3)nc21
Second: CN1Cc2cc(C(=O)N3CCC(C4CCNCC4)CC3)ccc2N[C@@H](CC(=O)O)C1=O
The “cytotoxicity increase” value of the first is lower: -2.88% [at 35.3 µM] for the first, 0.194% [at 35.3 µM] for the second.

Compared with `CCC1(C)CC(=O)NC1=O` (stereo not given), `OC(CCCN1CCCCC1)(c1ccccc1)c1ccccc1` is higher in “cytotoxicity increase” value: -28.5% [at 35.3 µM] for the first, -0.556% [at 35.3 µM] for the second.

In the case of `O=C(O)c1c(O)c(-c2ccccc2)nc2ccccc12`, the “cytotoxicity increase” value is reported as 4.14% [at 35.3 µM].

First: CCCCC(CC)CNCC(CC)CCCC (stereo not given)
Second: CCCCCCCCCOC(C)=O
The “cytotoxicity increase” value of the first is lower: -1.83% for the first, 0.39% for the second.

Compared with `COCCOC`, `CCOC(=O)OCC` is higher in “cytotoxicity increase” value: 10.7% for the first, 15.6% for the second.

Going from `CC(=O)Nc1ccccc1C` to `CC(=O)Nc1ccc(N)cc1`, the “cytotoxicity increase” value rises from -0.726% to 3.85%.

Going from `C/C=C(\C)C(=O)OCCC(C)CCC=C(C)C` (stereo not given) to `CC(C)CCCCCOC(=O)CCCCC(=O)OCCCCCC(C)C`, the “cytotoxicity increase” value rises from -10.4% to -1.83%.

First: CCCCCCCC/C=C\CCCCCCCC(=O)OC(CO)CO
Second: O=C(CS)OCCOC(=O)CS
The “cytotoxicity increase” value of the first is lower: -16% for the first, 6.57% for the second.

First: CCn1nc(C)c2c1C(=O)NCC(c1ccc(O)cc1)=N2
Second: Cc1ccnc2ccccc12
The “cytotoxicity increase” value of the first is higher: -1.76% for the first, -2.26% for the second.

Going from `O=S(=O)(c1ccccc1)c1ccc(Cl)cc1` to `CC(C)(C)C(=O)O`, the “cytotoxicity increase” value rises from 9.85% to 12.2%.
